In PubChem BioAssay AID1347428 (National Center for Advancing Translational Sciences (NCATS), 2020):
The campaign covered roughly 91,000 compounds. About 290 (0.32%) were called active. Not shown: some 7% with an inconclusive outcome. Calls follow the shape of the dose curve; as a rule, active = well fitted inhibition curve with a large enough effect; inconclusive = small, poorly fitted or top-dose-only effect; inactive = no such curve, though single readings can be large or run the other way. This excerpt belongs to a sample that is enriched for actives.

What follows are compounds tested against Single-stranded DNA cytosine deaminase (Homo sapiens) (UniProt Q9GZX7) (assay: Primary qHTS assay for inhibitors of Activation Induced Cytidine Deaminase (AID): AID signal). Conditions: AID deamination FRET fluorescence, UDG-coupled, 4 h; series mostly up to 115 µM; activity change, negative = inhibition: at the top concentration.
Sequence of Single-stranded DNA cytosine deaminase (Homo sapiens) (Q9GZX7 whole entry, looked up): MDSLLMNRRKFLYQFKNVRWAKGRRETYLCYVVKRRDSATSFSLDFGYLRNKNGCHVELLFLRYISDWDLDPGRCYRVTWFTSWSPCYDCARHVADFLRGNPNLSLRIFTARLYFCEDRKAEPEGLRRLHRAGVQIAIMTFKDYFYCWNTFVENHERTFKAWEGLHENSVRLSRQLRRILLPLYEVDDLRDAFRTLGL
Source text: Assay Provider (PI) Patricia Gearhart Ph.D.
National Institute on Aging
National Institute of Health (NIH), Bethesda, MD
Assay Provider (PI) Rahul Kohli Ph.D.
Perelman School of Medicine
University of Pennsylvania, Philadelphia, PA
Activation-Induced Deaminase (AID) is a cytosine deaminase which converts cytosine into uracil within stretches of ssDNA. The presence of uracil in DNA initiates a cascade of mutagenic DNA repair to introduce point mutations and DNA double strand breaks. Specific targeting of AID to the immunoglobulin heavy chain loci (Igh) promotes mutagenesis in the antibody variable region for somatic hypermutation (SHM) or switch regions leading to class switch recombination (CSR). However, AID also plays a role in accumulating unnecessary mutations across the genome. Mis-targeting of AID results in the initiation of tumor development and leads to greater drug resistance among cancer cells when continually expressed. To identify an AID inhibitor, a small molecule library will be screened in collaboration with NCATS core facility at NIH. To confirm biological function, inhibitors will be examined in an in vitro murine B-cell activation assay and subsequent secondary validation screens. Top molecules will be further screened to identify inhibitory efficacy against a wild type primary splenocytes assay. Using these approaches, we hope to identify a small molecule with great efficacy and low toxicity for use as a molecular probe to further characterize AID's intricacies, or even as a therapeutic.
A FRET based analysis of cytosine deamination, was developed to identify potential inhibitors of AID catalytic activity. This screen has two signal output, Read 1 evaluates the AID inhibition response. The second readout (Read 2) evaluates UDG response and is uses as a counterscreen to exclude false positive inhibitors. Inhibition in AID and inactivity in the UDG signal is the desired outcome for this assay.
SEQUENCE No. (e.g., 1, 2, 3, etc.); […] (e.g., Cells, Incubation, Reagent, etc.); VALUE; DESCRIPTION
1a; Reagent; 3 uL; [4/3x] 1 uM AID/2.67 U/mL UDG
1b; Reagent; 3 uL; 2 U/mL UDG
1c; Reagent; 3 uL; 1 uM AID
2a; Compound; 46 nL; Follow-up plates (0.64 uM - 10 mM)
2b; Control; 46 nL; ATA ([…] - 10 mM)
3; Time; 10 min; incubation at room temperature
5; Time; 4 hr; incubation at room temperature
6; Reagent; 4 uL; [2x] 250 mM NaOH
7; Time; 15 sec; centrifuge at 1000 rpm
8; Time; 30 min; incubation at room temperature
9a; Detection; fluorescence (Read 1: AID); EnVision (PerkinElmer) plate reader, 540 excitation and 590 emission filters
9b; Detection; fluorescence (Read 2: UDG); EnVision (PerkinElmer) plate reader, 560 excitation and 665 emission filters
NOTES (numbers refer to sequence above)
1a; Reagents were dispensed in a medium-binding black solid-bottom Greiner plates (789176F) using a BioRptr liquid dispenser. Dispense 3 uL of [4/3x] 1 uM AID (provided by Kohli lab) and [4/3x] 2 U/mL UDG (NEB M0280L) into columns 1, 2, 5 to 48.
1b; Dispense 3 uL of [4/3x] 2 U/mL UDG into column 3.
1c; Dispense 3 uL of [4/3x] 1 uM AID into column 4.
2a; Compound (7-points [uM] (0.64; 3.2; 16; 80; 400; 2,000; 10,000; 20,000) double pin-transferred (Dip Factor = 2) using the Kalypsys (Wako USA) pintool equipped with a 1536 pinhead for a final concentration range of 7.32 nM - 114 uM.
2b; 10 mM Aurintricarboxylic Acid (Sigma A1895) (ATA, 8-point, n = 2, 1:2.5 dilution in column 2) double pin-transferred (Dip Factor = 2) using the Kalypsys (Wako USA) pintool equipped with a 1536 pinhead for a [final] range of 186 nM - 114 uM.
3; Room temperature incubation.
4; Dispense 1 uL of substrate mixture from the Kohli lab [4x] […] DJC20 and [4x] 250 nM DJC23 into columns 1 to 48 .
5; Room temperature incubation.
6; Dispense 4 uL of substrate mixture [2x] 250 mM NaOH into columns 1 to 48.
7; Centrifugation step to remove bubbles.
8; Room temperature incubation
9a; Fluorescence signal (column label AID) was read using the EnVision plate reader. […]
% is scaled to controls: 0 for no effect and ±100 for the full control effect; potency is read from the fitted curve at half-maximal effect.
Also: nearly all actives have a fitted effect of over 25% in size.

Activity change, negative = inhibition, inactive:
O=C(CSc1nc2c(c(=O)n1CCc1ccccc1)SCC2)Nc1cccc2ccccc12 -4.61%
O=C(c1cnn(-c2ccc(F)cc2)c1-n1cccc1)N1CCN(c2ccc(F)cc2)CC1 -15%
CCN(C(=O)C1CCN(c2nc3ccccc3o2)CC1)c1ccc(F)c(F)c1 -14%
Cc1noc(C)c1COc1cccc(C(=O)Nc2ccc(S(=O)(=O)NCc3ccco3)cc2)c1 -5.53%
Cc1ccn2c(F)c(C(F)(F)F)nc2c1 -2.88%
COc1ccc(C2Nc3ccccc3C(=O)N2c2ccc(C)cc2)cc1CN1CCOCC1 (centres undefined) 0.31%
Cc1cc(C)c(NC(=O)C(C)Oc2ccc(C#N)cc2)c(C)c1 (centres undefined) -8.62%
CC(=O)c1ccc(NC(=O)NCCCN(C)CC(F)(F)F)cc1 7.31%
Cc1ccccc1NC(=O)c1cc2c(=O)n3cccc(C)c3nc2n1Cc1ccccc1 -5.68%
CCOc1ccc(NC(=O)Cn2cc(C(=O)c3ccc(C)cc3)c(=O)c3cc4c(cc32)OCCO4)cc1 2.34%
Cc1cc(Nc2ccccc2)n2nc(Cc3ccc(Cl)cc3)nc2n1 -19.8%
Cc1c(Cl)cccc1NC(=O)C1CCCN(c2ncnc3onc(C)c23)C1 (centres undefined) 1.15%
O=C(/C=C/c1ccc(OCc2ccccc2)cc1)c1cccnc1 -9.09%
O=C(NC(c1ccccc1)c1ccccn1)c1cc[n+]([O-])cc1 (centres undefined) 5.75%
Cc1ccc(S(=O)(=O)NC(C)c2cccs2)cc1 (centres undefined) 2.96%
Cc1c(C)n(Cc2ccc(Cl)cc2)c2ccc(C(=O)N3CCN(c4ccccc4F)CC3)cc12 -18.3%
Cc1ccc2[nH]c(=O)c(-c3noc(CCCC(=O)NC4CCCCC4)n3)cc2c1 11%
O=C(c1ccc(Cl)cc1Cl)N(C1CCCCC1)C1CCCCC1 -9.19%
CCCc1cc(=O)oc2cc(OS(=O)(=O)c3cccc(C#N)c3)ccc12 -6.87%
O=C(O)Cn1cccc(C(F)(F)F)c1=O -5.47%
Cc1ccccc1NC(=O)CSC1=C(C#N)C(c2ccccc2F)CC(=O)N1 (centres undefined) -9.28%
N#Cc1cccc(NC(=S)NCCc2ccccc2)c1 -15.4%
CCCn1c2ccccc2c2cnn(CC(=O)N3CCCC(C(=O)OCC)C3)c(=O)c21 (centres undefined) -20.2%
O=C(NCCc1ccc(C(F)(F)F)cc1)c1ccccn1 -1.76%
Cc1ccc(CNC(=O)c2scnc2C)cn1 -0.773%
CCn1nnc(NC(=O)c2cc3ccccc3cc2OC)n1 -11.7%
COc1ccc(-c2cc3c(=O)n(CC(=O)NCc4cccc(Br)c4)ncn3n2)cc1 -2.07%
Cc1ccc(C)c(C(C)NC(=S)NCc2ccc(Cl)cc2)c1 (centres undefined) -11.9%
Cc1ccccc1/C=C1\CCc2ccccc2C1=O -12.2%
O=C(NC1CC1)c1cc(-c2ccc(Cl)cc2)nc2ccccc12 -3.94%
CC(C)c1ccc(Cn2c(COc3ccccc3)nc3ccccc32)cc1 -27.4%
CCC/C=N/NC(=O)c1ccc(C)cc1C -3.8%
COc1ccc(CNC(=O)/C=C/c2ccc(C)cc2)cc1 -7.12%
COc1ccc(OC)c(-n2cnc3c2NC(=O)CC3c2ccsc2)c1 (centres undefined) 24.8%
CCOC(=O)C1CCN(C(=O)COC(=O)c2cn(-c3ccccc3)nc2-c2ccc(Cl)cc2)CC1 -1.08%
COc1ccc(C(=O)/C(C#N)=C\c2ccccc2C(F)(F)F)cc1 -17.9%
CCCCCCCCS(=O)(=O)CCCCCCC(=O)O -5.95%
CC(C)NC(=O)C1CCC(Cn2c(=O)c3sccc3n(Cc3ccc(F)cc3)c2=O)CC1 (centres undefined) -4.59%
CN(Cc1cccc(C(F)(F)F)c1)C1CCN(C(=O)c2cncc(Br)c2)CC1 4.19%
O=C(c1cc2ccccc2o1)c1ccc(F)cc1F -2.04%
Cn1nc(C(F)(F)F)c(Cl)c1C(=O)NC1CCCC1 0.508%
CN(C)S(=O)(=O)c1ccc(NC(=O)COc2ccc3cc(Br)ccc3c2)cc1 0.34%
CCc1ccc(CCC(=O)NC)cc1 -3.77%
O=C(NC/C(=N/NC(=O)c1cccnc1)c1ccccc1)c1ccccc1 -6.31%
c1ccc2cc(OCCSc3ccc4ccccc4n3)ccc2c1 -1.21%
O=[N+]([O-])/C=C/c1ccc(-c2ccccc2)o1 -1.14%
COC(=O)Cc1c(C)c2ccc(OCc3ccc(F)cc3)cc2oc1=O -9.33%
CN(CCOc1ccc(Br)cc1)C(=O)CSc1nnnn1C -1.3%
Cc1cc(Br)cc(C)c1O 2.69%
O=C(CCC1CCCC1)NCc1ccncc1 -3.62%
Cn1c(=O)n(Cc2ccccc2)c(=O)c2c1nc(NCc1ccccc1)n2Cc1ccccc1 -8.97%

Potency, active:
COc1ccccc1CN1CCC(CNC(=O)c2cnn(-c3ccccc3Cl)c2C2CCN(C(=O)OC(C)(C)C)CC2)CC1 44.7 µM
CCCCn1c(CNC(=O)C23CC4CC(CC(C4)C2)C3)nnc1SCC(=O)Nc1ccc(C)cc1 44.7 µM
CCCCOc1ccc(C(=O)N2CC(=O)Nc3ccc(Br)cc3C2c2ccc(F)cc2)cc1 (centres undefined) 35.5 µM
